Each structure is given as a SMILES string. Records with an inconclusive call do not appear. Where a call stands in place of a potency, no number is given. The source made the active and inactive calls. Calls come from the whole dose curve; as a rule, active = well fitted inhibition curve with a large enough effect; inconclusive = small, poorly fitted or top-dose-only effect; inactive = no such curve, though single readings can be large or run the other way.
Potency is the fitted concentration of half-maximal effect.

Nicotinamide N-methyltransferase (Homo sapiens), sequence (P40261 whole entry, looked up): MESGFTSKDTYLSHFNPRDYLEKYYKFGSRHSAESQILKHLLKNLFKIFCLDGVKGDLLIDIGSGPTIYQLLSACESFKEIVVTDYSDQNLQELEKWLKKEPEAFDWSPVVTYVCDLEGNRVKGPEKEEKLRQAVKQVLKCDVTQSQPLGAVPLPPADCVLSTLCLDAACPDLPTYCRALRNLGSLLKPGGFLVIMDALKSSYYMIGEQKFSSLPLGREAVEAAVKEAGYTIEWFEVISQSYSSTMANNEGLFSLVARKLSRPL

This assay has as its target Nicotinamide N-methyltransferase (Homo sapiens) (UniProt P40261). Nature of the assay: qHTS Assay for Inhibitors of N-terminal methyltransferase 1 (NTMT1): NNMT MTaseGlo counterscreen assay. As to conditions: NNMT enzyme, MTase-Glo luminescence counterscreen; series mostly up to 57.1 µM. The procedure, abridged:
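Luminescent MTase-Glo read-out of SAH from nicotinamide methylation: 1 µM nicotinamide, 100 µM SAM, 125 nM NNMT, 30 min RT after ~15 min compound preincubation. Values normalized to no-enzyme/DMSO controls, Hill-fitted.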
(Quantitative high-throughput screening tests each substance at several concentrations.)
On to `COc1cc(/C=C(\C#N)C(=O)Nc2nnc(C(F)(F)F)s2)ccc1OCc1ccc(C(F)(F)F)cc1C(F)(F)F`, for which the Potency entry was “inactive”.

With `N#C/C(=C\c1ccc(O)c(O)c1)C(=O)Nc1ccccc1`, the Potency result was “inactive”.

`O=C(/C=C/c1ccc(O)c(O)c1)OCCc1ccccc1`: the Potency result is “inactive”.

On to `Oc1ccc(C2CNCc3sccc32)cc1O` (configuration not stated), for which the Potency was 35.5 µM (active).

With `C=CCN1CCc2c(cc(O)c(O)c2Cl)C(c2ccccc2)C1` (configuration not stated), the Potency result was “inactive”.

Turning to `OC[C@H]1O[C@@H](n2cnc3c(NCc4ccco4)ncnc32)[C@H](O)[C@@H]1O`, the Potency entry is “inactive”.

In the case of `Oc1cc2c(cc1O)C(c1ccccc1)CNCC2` (configuration not stated), the Potency entry was “inactive”.

`CN=c1nc(-c2ccccc2)n(-c2ccccc2)s1`: the Potency result is “inactive”.

For the molecule `O=c1c(O)c(-c2ccc(O)c(O)c2)oc2cc(O)cc(O)c12`, the Potency result is “inactive”.

Regarding `C[N+]1(C)CCC(OC(=O)C(c2ccccc2)c2ccccc2)CC1`, the Potency result is “inactive”.

With `O=C(/C=C/c1ccc(O)cc1)c1ccc(O)cc1O`, the Potency entry is “inactive”.

As for `Cc1ccccc1CNc1ncnc2c1ncn2[C@@H]1O[C@H](CO)[C@@H](O)[C@H]1O`, the Potency entry was “inactive”.

`CN1CCN(CCCN2c3ccccc3Sc3ccc(Cl)cc32)CC1`: the Potency result was “inactive”.

Consider `COc1cc(CNC(=O)CCCCCCC(C)C)ccc1O`, for which the Potency entry is “inactive”.

Regarding `Oc1ccc(Cn2cc[nH]c2=S)cc1`, the Potency entry is “inactive”.

Take `Cc1cccc(/C=C/c2ccccc2)n1`: the Potency result is “inactive”.

In the case of `Nc1nc(=S)c2ncn([C@H]3O[C@@H](CO)[C@@H](O)[C@@H]3O)c2[nH]1`, the Potency result is “inactive”.

As for `COc1cc2c(NC3CCN(C)CC3)nc(N3CCCCC3)nc2cc1OCCCN(C)C`, the Potency entry was “inactive”.

Regarding `Oc1ccc(O)cc1`, the Potency was 39.8 µM (active).

For `CC1=C(\C=C/C(C)=C/C=C\C(C)=C\C(=O)O)C(C)(C)CCC1`, the Potency entry is “inactive”.

Take `OCC1OC(n2cnc3c(NO)ncnc32)C(O)C1O` (configuration not stated): the Potency result was “inactive”.

With `Oc1ccc2ccccc2c1SSc1c(O)ccc2ccccc12`, the Potency entry is “inactive”.

Turning to `N=c1c[n+](N2CCOCC2)[n-]o1`, the Potency entry was “inactive”.

As for `Nc1ccc(CCNc2ncnc3c2ncn3C2OC(CO)C(O)C2O)cc1` (configuration not stated), the Potency result was “inactive”.

For the molecule `CC(C)(C)c1ccc(S(=O)(=O)/C=C\C#N)cc1`, the Potency is 11.2 µM (active).

For `N.N.N.N.N.N.N.N.N.N.N.N.N.N.O.O.[Ru+4].[Ru+5].[Ru+5]`, the Potency entry is “inactive”.

In the case of `S=C(S)N1CCCC1`, the Potency is 25.1 µM (active).

With `OCC1OC(n2cnc3c(=S)nc[nH]c32)C(O)C1O` (configuration not stated), the Potency result was “inactive”.

Consider `CN(C)CCCN1c2ccccc2Sc2ccc(C(F)(F)F)cc21`, for which the Potency entry is “inactive”.

Turning to `CC(C)COCC(CN(Cc1ccccc1)c1ccccc1)N1CCCC1` (configuration not stated), the Potency entry is “inactive”.

In the case of `CC(C)=CCNc1ncnc2c1ncn2[C@@H]1O[C@H](CO)[C@@H](O)[C@H]1O`, the Potency entry was “inactive”.

`Nc1nc2ccc(Cl)cc2c2nc(-c3ccco3)nn12`: the Potency result was “inactive”.

Regarding `Nc1ccnc2c1ncn2[C@@H]1O[C@H](CO)[C@@H](O)[C@H]1O`, the Potency is 14.1 µM (active).

For the molecule `Cc1nnc(SCC2=C(C(=O)O)N3C(=O)[C@@H](NC(=O)Cn4cnnn4)[C@H]3SC2)s1`, the Potency result is “inactive”.

For `C/C(=C\CNc1ncnc2c1ncn2[C@@H]1O[C@H](CO)[C@@H](O)[C@H]1O)CO`, the Potency result was “inactive”.

`O=c1cc(-c2ccccc2)oc2c(O)c(O)ccc12`: the Potency result is “inactive”.

For the molecule `Clc1ccc(N2CCN(Cc3c[nH]c4ncccc34)CC2)cc1`, the Potency entry is “inactive”.

The record behind these values is PubChem BioAssay AID1347146 (National Center for Advancing Translational Sciences (NCATS), 2019).
